Here are results for 7 compounds from PubChem BioAssay (EPA / NIEHS).

Usually AC50 stands for the concentration giving half of the maximal activity seen.

Active and inactive are the calls of the source. Rule for the calls: active = hit-call score of the fitted dose curve at least 0.9, where 1 is the maximum; inactive = score below 0.9.

One assay in a line: CEETOX_H295R_OHPROG: CeeTox H295R High-throughput Steroidogenesis Assay for OH-Progesterone (OHPROG) (AID 2283435).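 For AC50: human adrenal H295R cells primed 48 h with 10 µM forskolin; 17alpha-hydroxyprogesterone secreted into medium measured by HPLC-MS/MS.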 As to conditions: actives raise or lower the signal. The method, boiled down:
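Steps: seed H295R cells and adhere overnight; stimulate with 10 uM forskolin for 48 h; replace with chemical-containing medium (0.1% DMSO) for 48 h; extract medium with MTBE; quantify 17alpha-hydroxyprogesterone by reverse-phase C18 HPLC-MS/MS against a 7-point curve.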
For `O=P(Oc1ccccc1)(Oc1ccccc1)Oc1ccccc1`, the AC50 was 1.85 µM (active).
As to `O=S1(=O)OCC2C(CO1)C1(Cl)C(Cl)=C(Cl)C2(Cl)C1(Cl)Cl` (centres undefined), the AC50 is 10 µM (active).
Regarding `CCCCc1ccc(O)cc1`, the result was inactive.
The same measure, in the same setting: to `CCNc1nc(Cl)nc(NC(C)(C)C)n1` belongs “inactive”.
`CCC(C)(C)c1ccc(O)cc1`: the AC50 is 15.5 µM (active).
The same measure, in the same setting: the same measure for `O=S(=O)(c1ccc(O)cc1)c1ccc(O)cc1`: 0.82 µM (active).
Still for that read-out and setting: the same measure for `CO/N=C(/C(=O)OC)c1ccccc1COc1ccccc1C`: 4.07 µM (active).

A further assay is described as follows: CEETOX_H295R_CORTISOL: CeeTox H295R High-throughput Steroidogenesis Assay for Cortisol (AID 2283438).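 Note: cortisol secreted into medium quantified by LC-MS/MS.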 As to conditions: actives raise or lower the signal. The method, boiled down: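 Cortisol synthesis by H295R cells is measured 48 h after chemical dosing, following a 48 h stimulation with 10 uM forskolin. Hormone is extracted and quantified by HPLC-MS/MS, and activity is fitted bidirectionally against the DMSO control.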
For the compound `O=P(Oc1ccccc1)(Oc1ccccc1)Oc1ccccc1`, the compound was classed as inactive.
For the compound `O=S1(=O)OCC2C(CO1)C1(Cl)C(Cl)=C(Cl)C2(Cl)C1(Cl)Cl` (centres undefined), the AC50 was 9.67 µM (active).
Same read-out and setting: to `CCCCc1ccc(O)cc1` belongs 28.4 µM (active).
As to `CCNc1nc(Cl)nc(NC(C)(C)C)n1`, the call was inactive.
Take `CCC(C)(C)c1ccc(O)cc1`: the call was inactive.
In the case of `O=S(=O)(c1ccc(O)cc1)c1ccc(O)cc1`, the AC50 was 28.4 µM (active).
Same read-out and setting: to `CO/N=C(/C(=O)OC)c1ccccc1COc1ccccc1C` belongs 9.52 µM (active).
